Most compounds without a hit are left out; they make up all but 17% or so of the library.
DT40 TDP1 no CPT: qHTS for Inhibitors of human tyrosyl-DNA phosphodiesterase 1 (TDP1): qHTS in cells in absence of CPT | Potency, µM (titrated, usually from 46.2 µM), inactives show top-dose activity change, negative = growth inhibition, most hits filed as inhibitors | DT40 Tdp1-/- hTDP1 cells, no CPT, ATP luminescence, 48 h | 15% of 420,000 active; note: % is set by controls: 0 for no effect and ±100 for the full control effect; nearly all actives have a fitted effect of over 55% in size
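Seeded 400 DT40-hTDP1 cells/well (vehicle DMSO, no 20 nM CPT); pinned compounds; ≥48 hr at 37 °C; CellTiter-Glo luminescence as viability measure.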
DT40 TDP1 CPT: qHTS for Inhibitors of human tyrosyl-DNA phosphodiesterase 1 (TDP1): qHTS in cells in presence of CPT. 12% of 420,000 active. chicken DT40 Tdp1-/-;hTDP1 cells + 20 nM CPT, ATP luminescence, 48 h. Potency, µM (doses to about 46.2 µM), without a hit: at the top dose activity change, negative = growth inhibition, most hits filed as inhibitors; note: % is set by controls: 0 for no effect and ±100 for the full control effect; nearly all actives have a fitted effect of over 55% in size
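Cell growth measured by CellTiter-Glo luminescence after a minimum 48 h, 37 C compound exposure with 20 nM CPT in Tdp1-knockout DT40 cells stably expressing hTDP1, seeded 400/well; qHTS titration format.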
ATXN viability: Viability Counterscreen for Primary qHTS for Inhibitors of ATXN expression; S2 cells (HEK-293 line with an ATXN2-luciferase reporter) viability, CellTiter-Fluor protease fluorescence, 24 h; Potency, µM (series often up to 56.7 µM), usual class: cytotoxic; 0.49% of 400,000 active; note: nearly all actives have a fitted effect of over 40% in size
HepG2 tox: qHTS for Inhibitors of TGF-b: Cytotox Counterscreen. HepG2 CAGA-GFP viability, ATP luminescence, 18 h. Potency, µM (top dose mostly 46.1 µM), for the others: at the highest dose activity change, negative = cytotoxicity, most hits filed as cytotoxic. 0.76% of 410,000 active
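CellTiter-Glo luminescence gave cytotoxicity after 18 hours at 37 degrees C. The cells were HepG2 CAGA-GFP in 1% FBS DMEM, stimulated with 500 pg/mL TGF-beta after compound addition. %Activity was normalised to no-cell wells (complete cell-killing) and DMSO (no toxicity), and curves were fitted and classified.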
ATXN2 expr inh: Primary qHTS for Inhibitors of ATXN expression | HEK-293 ATXN2-luciferase reporter, luminescence, 24 h | Potency, µM (doses to about 57 µM), for inactives: top-dose activity change, negative = inhibition, usual class: inhibitors | 0.72% of 360,000 active | AID 1745845, 2022; note: % is set by controls: 0 for no effect and ±100 for the full control effect; nearly all actives have a fitted effect of over 55% in size
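qHTS (up to 57 uM final) was run with 24 h compound exposure of reporter cells at 37 °C. Each well was multiplexed: SteadyGlo luminescence measured ATXN2-luciferase expression after a fluorogenic Gly-Phe-AFC viability readout (25 uM final).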
TGFb SMAD3 inh: qHTS for Inhibitors of TGF-b. HepG2 CAGA-GFP TGF-b/SMAD3 reporter, GFP fluorescence, 18 h; TGF-beta stimulated, 500 pg/mL final. Potency, µM (doses to about 46.1 µM), for the others: top-dose activity, negative = inhibition, actives largely listed as inhibitors. 1.2% of 410,000 active; note: % is set by controls: 0 for no effect and ±100 for the full control effect; nearly all actives have a fitted effect of over 65% in size
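Cell-based qHTS in HEPG2 carrying a CAGA-GFP Smad reporter; compounds added before 500 pg/mL final TGF-beta, 18 h incubation at 37 degrees C, GFP fluorescence quantified per cell by imaging cytometry.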
An asterisk follows results filed as active; i = inactive; u = inconclusive; x = no result given. Calls come from the whole dose curve; as a rule, active = well fitted curve in the direction sought with a large enough effect; inconclusive = small, poorly fitted or top-dose-only effect, or another doubt; inactive = no such curve, though single readings can be large; an effect the other way counts as inactive or inconclusive. Potency is the fitted concentration of half-maximal effect.

SMILES | DT40 TDP1 no CPT | DT40 TDP1 CPT | ATXN viability | HepG2 tox | ATXN2 expr inh | TGFb SMAD3 inh
Cc1ccc(-n2ncc3c(NC4CCCCCC4)ncnc32)cc1 | 18µM* | 13µM* | i | 2% | 98% | 18%
O=S(=O)(c1ccccc1Br)N1CCN(c2nc(-c3ccccc3)nc3ccccc23)CC1 | 14µM* | u | x | 7% | x | 5%
Cc1ccc(S(=O)(=O)N(C)C[C@H]2OCCCC[C@@H](C)Oc3ccc(N(C)C)cc3C(=O)N([C@H](C)CO)C[C@@H]2C)cc1 | 21µM* | u | u | 1% | -14% | 1%
CN(C)c1ccc(/C=C(\C#N)c2ccccc2)cc1 | 2.6µM* | 2.6µM* | i | -8% | x | -23%
Cc1cccc(C)c1NC(=O)CN(C)C(C)C(=O)NCC(=O)Nc1ccc(F)c(F)c1F (stereo unspecified) | 8% | -11% | i | 5% | -10% | 13%
CCOc1ccc(N(CC(=O)NC2CC3CCC2C3)S(=O)(=O)c2ccc(C)cc2)cc1 (stereo unspecified) | u | 16µM* | i | -29% | -38% | u
Cc1cc(NC(=O)c2cccc(C(=O)Nc3cc(C)on3)n2)no1 | 0.65µM* | 0.18µM* | i | -24% | -6% | 2%
COC(=O)C1=CN(c2ccc(F)cc2)C=C(C(=O)OC)C1c1ccc(O)cc1 | 16µM* | 6% | i | 0% | 11% | 0%
Cc1cc(NC(=O)CN2CCc3ccccc3C2)nc2c1c(=O)oc1ccccc12 | 18µM* | 21µM* | i | -3% | 6% | -1%
Cc1ccc(-c2cc(C(=O)Nc3ccc(SC(F)F)cc3)no2)cc1F | -24% | u | i | -16% | 5% | 5%
CCCCCCCCN1C(=O)[C@H](CC(=O)NCCCOC)C[C@@]2(C(=O)OC)CC(C)(C)CC=C12 | 15µM* | u | x | x | x | x
CC1CCN2c3ccccc3CC3(C(=O)OC(C)(C)OC3=O)C2C1 (stereo unspecified) | 10µM* | u | x | 2% | x | u
O=C(Nc1cccc(Br)c1)c1ccc(CN2CCc3ccccc3C2)cc1 | 16µM* | u | i | -18% | -32% | u
C[C@@H]1COC(=O)[C@@H](Cc2ccc(F)cc2)C/C=C\C[C@@H](CC(=O)N(CCO)Cc2ccccc2)C(=O)N1 | u | u | i | -26% | 2% | u
CC(=O)c1ccc(-c2cnc3c(NC=O)cc(-c4ccc(N5CCN(C)CC5)cc4)cn23)cc1 | 21µM* | u | u | -32% | -12% | u
COc1cccc(OCCSc2nc(N)cc(N)n2)c1 | 21µM* | u | i | -19% | 29% | -8%
Cn1cc(C2=C(c3c4n(c5ccccc35)CCC(CN)C4)C(=O)NC2=O)c2ccccc21 (stereo unspecified) | x | x | x | x | 24µM* | x
Cc1c(Cl)cccc1-n1c(SCC(=O)NCc2cccs2)nnc1-c1ccncc1 | u | -15% | u | 2% | -2% | 0%
COc1ccc(Nc2nc(N3CCCCC3)nc(N3CCCCC3)n2)c(OC)c1 | -25% | -12% | i | 2% | 2% | -6%
CCCN(Cc1nnc(-c2ccccc2Cl)o1)C(=O)c1cc2ccccc2o1 | u | u | i | -16% | 21% | -14%
